Results reported in article PMC6451091, “NextPBM: a platform to study cell-specific transcription factor binding and cooperativity”.
In all, about 3,700 sequences were measured (“z-score”: median about 4, highest 2% from about 8.4 on). For the sample, the highest values were picked, then their nearest neighbours and some sequences at random.

How the values were obtained:
PU.1 (IVT) [1] = molecular target: PU.1 (IVT) (UniProt P17947 1-270); assay: protein-binding microarray (PBM); 20 mM HEPES pH 7.9, 100 mM NaCl, 1 mM DTT, 0.2 mg/mL BSA, 0.02% Triton X-100, 2% milk, 0.4 mg/mL salmon testes DNA; 1 h; temperature not stated; high values mean tight binding; details: dsDNA, one strand shown
In short: (§1)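 Full-length untagged PU.1 was made by coupled human in vitro transcription/translation. It was bound for 1 h to custom double-stranded DNA microarrays carrying 20-bp genomic sites and single-nucleotide variants, 10 probes per site (5 per orientation). The binding buffer was HEPES pH 7.9 with 100 mM NaCl, 2% milk and salmon testes DNA. Bound protein was detected with anti-PU.1 and then a fluorescent secondary antibody. Binding is a z-score from scanned fluorescence after linear-regression normalisation.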

PU.1 (IVT) [2] = molecular target: PU.1 (IVT) (UniProt P17947 1-270); assay: as above; details: dsDNA, one strand shown; remark: listed apart in the source
In short: as §1

| Sequence | binding signal (PU.1 (IVT) [1]) | binding signal (PU.1 (IVT) [2]) |
| --- | --- | --- |
| GCCTAGCACTGATAGAGGAAGTGCAACCAGTGCTAGGTCTTGATTCGCTTGACGCTGCTG | 4.92 z-score | – |
| GCCTAGCACGATAGCAGGAAGTGAAACTAGTGCTAGGTCTTGATTCGCTTGACGCTGCTG | 3.14 z-score | – |
| GCCTAGCACGCAGAGAGGAAGTGTGAATGGTGCTAGGTCTTGATTCGCTTGACGCTGCTG | 3.72 z-score | – |
| GCCTAGCACTGAGAGGAGAAGTGAAACCCGTGCTAGGTCTTGATTCGCTTGACGCTGCTG | – | 1.26 z-score |
| GCCTAGCACATTTCTGGGAAGTGAAACTAGTGCTAGGTCTTGATTCGCTTGACGCTGCTG | 1.93 z-score | – |
| GCCTAGCACATAAAAGGGAAGTGGGGCATGTGCTAGGTCTTGATTCGCTTGACGCTGCTG | 5.38 z-score | – |
| GCCTAGCACAGAAAAAGGAAGTGAGCAAAGTGCTAGGTCTTGATTCGCTTGACGCTGCTG | 5.53 z-score | – |
| GCCTAGCACTTAAAGAGGAAGAGCATCTTGTGCTAGGTCTTGATTCGCTTGACGCTGCTG | 3.21 z-score | – |
| GCCTAGCACTCAAAGAGGAAGTGACATTTGTGCTAGGTCTTGATTCGCTTGACGCTGCTG | – | 7.03 z-score |
| GCCTAGCACGAAAAAGGGAACTGGTTGGGGTGCTAGGTCTTGATTCGCTTGACGCTGCTG | – | 5.22 z-score |
| GCCTAGCACGGAAGAAGGAAGTGGGGGCCGTGCTAGGTCTTGATTCGCTTGACGCTGCTG | – | 3.66 z-score |
| GCCTAGCACAGGAGGAGGAAGTGGGGGGAGTGCTAGGTCTTGATTCGCTTGACGCTGCTG | – | 4.05 z-score |
| GCCTAGCACGATAAGAGGAACTGTAAGCTGTGCTAGGTCTTGATTCGCTTGACGCTGCTG | – | 3.92 z-score |
| GCCTAGCACTGAGAGGAGAAGTGAAATCTGTGCTAGGTCTTGATTCGCTTGACGCTGCTG | 1.39 z-score | – |
| GCCTAGCACCAAATTAGGAACTGATGCGGGTGCTAGGTCTTGATTCGCTTGACGCTGCTG | 2.14 z-score | – |
| GCCTAGCACGCTAAGAGGAAGTCCTCTGTGTGCTAGGTCTTGATTCGCTTGACGCTGCTG | 5.07 z-score | – |
| GCCTAGCACAAAAAGAGGAAGTGATGATGGTGCTAGGTCTTGATTCGCTTGACGCTGCTG | – | 9.07 z-score |
| GCCTAGCACAAAAAGAGGAAGGGTGGCTGGTGCTAGGTCTTGATTCGCTTGACGCTGCTG | 4.91 z-score | – |
| GCCTAGCACAAAAAGAGGAAGGGACCCAAGTGCTAGGTCTTGATTCGCTTGACGCTGCTG | – | 5.29 z-score |
| GCCTAGCACAAGAGGAGGAAGTGAGAGAGGTGCTAGGTCTTGATTCGCTTGACGCTGCTG | – | 4.33 z-score |
| GCCTAGCACAAAAAGAGGAAGTGAGATGGGTGCTAGGTCTTGATTCGCTTGACGCTGCTG | – | 8.88 z-score |
| GCCTAGCACAAAAAAAGGAAGTGGTAGCAGTGCTAGGTCTTGATTCGCTTGACGCTGCTG | – | 6.75 z-score |
| GCCTAGCACAAAAGGAGGAAGTGATGATGGTGCTAGGTCTTGATTCGCTTGACGCTGCTG | 6.55 z-score | – |
| GCCTAGCACAAAAAGCGGAAGTGCAAAAGGTGCTAGGTCTTGATTCGCTTGACGCTGCTG | – | 8.5 z-score |
| GCCTAGCACAAAAAAAGGAAGTGCTCAAGGTGCTAGGTCTTGATTCGCTTGACGCTGCTG | 6.42 z-score | – |
| GCCTAGCACAAAAAGAGGAAGTGGTACAAGTGCTAGGTCTTGATTCGCTTGACGCTGCTG | – | 8.76 z-score |

| Sequence | binding signal (PU.1 (IVT) [1]) | binding signal (PU.1 (IVT) [2]) |
| --- | --- | --- |
| GCCTAGCACAAAAAAAGGAAGTGAGATAAGTGCTAGGTCTTGATTCGCTTGACGCTGCTG | – | 6.74 z-score |
| GCCTAGCACACAAAGGGGAAGTGCTAGGGGTGCTAGGTCTTGATTCGCTTGACGCTGCTG | 6.35 z-score | – |
| GCCTAGCACGAAAGGAGGAAGTGAAACTGGTGCTAGGTCTTGATTCGCTTGACGCTGCTG | 6.19 z-score | – |
| GCCTAGCACCAAATGAGGAATTGATGCGGGTGCTAGGTCTTGATTCGCTTGACGCTGCTG | 2.8 z-score | – |
| GCCTAGCACCAGAAAAGGAAGTAAGCCACGTGCTAGGTCTTGATTCGCTTGACGCTGCTG | – | 3.98 z-score |
| GCCTAGCACAAAAAGAGGAAGTGACTTCAGTGCTAGGTCTTGATTCGCTTGACGCTGCTG | – | 8.34 z-score |
| GCCTAGCACAAAAGAGGGAAGTGACATTCGTGCTAGGTCTTGATTCGCTTGACGCTGCTG | 5.89 z-score | – |
| GCCTAGCACAAAAAGAGGAAGTGACTCACGTGCTAGGTCTTGATTCGCTTGACGCTGCTG | – | 8.49 z-score |
| GCCTAGCACAAAAAAAGGAAGTACAGTAAGTGCTAGGTCTTGATTCGCTTGACGCTGCTG | – | 6.54 z-score |
| GCCTAGCACAAAAAGAGGAAGTACATTAAGTGCTAGGTCTTGATTCGCTTGACGCTGCTG | – | 8.68 z-score |
| GCCTAGCACGCAAAGAGGAAGTGACTCAAGTGCTAGGTCTTGATTCGCTTGACGCTGCTG | – | 6.81 z-score |
| GCCTAGCACGATTTGAGGAAATGAAACTTGTGCTAGGTCTTGATTCGCTTGACGCTGCTG | 3.79 z-score | – |
| GCCTAGCACAAAAAGGGGAAGTCATCTATGTGCTAGGTCTTGATTCGCTTGACGCTGCTG | – | 8.05 z-score |
| GCCTAGCACAATATGAGGAAGTGCTCTAGGTGCTAGGTCTTGATTCGCTTGACGCTGCTG | 6.67 z-score | – |
| GCCTAGCACTTACACAGGAAGTGCTGGCAGTGCTAGGTCTTGATTCGCTTGACGCTGCTG | 2.14 z-score | – |
| GCCTAGCACAAAAACAGGAAGTCCTATTCGTGCTAGGTCTTGATTCGCTTGACGCTGCTG | – | 7.91 z-score |
| GCCTAGCACAAAAAGAGGAAGAGAAACTTGTGCTAGGTCTTGATTCGCTTGACGCTGCTG | – | 6.04 z-score |
| GCCTAGCACAAAATGAGGAAGTCATTCTTGTGCTAGGTCTTGATTCGCTTGACGCTGCTG | – | 8.35 z-score |
| GCCTAGCACAAAAAGAGGAAGTGCTACTTGTGCTAGGTCTTGATTCGCTTGACGCTGCTG | – | 8.88 z-score |
| GCCTAGCACAAAAAGAGGAAGTCATTCTTGTGCTAGGTCTTGATTCGCTTGACGCTGCTG | – | 8.71 z-score |
| GCCTAGCACAAAAAGAGGAAGTCCTATTTGTGCTAGGTCTTGATTCGCTTGACGCTGCTG | – | 8.54 z-score |
| GCCTAGCACACAAAGAGGAAGTCCCATTTGTGCTAGGTCTTGATTCGCTTGACGCTGCTG | – | 7.29 z-score |
| GCCTAGCACAAAAAGAGGAAGAGGCGCTTGTGCTAGGTCTTGATTCGCTTGACGCTGCTG | – | 5.63 z-score |
| GCCTAGCACAAAAATAGGAAATGAAAGTAGTGCTAGGTCTTGATTCGCTTGACGCTGCTG | 3 z-score | – |
| GCCTAGCACGAAAGAGGGAAGTGGGCATAGTGCTAGGTCTTGATTCGCTTGACGCTGCTG | – | 4.48 z-score |
| GCCTAGCACGCAGGGAGGAAGTGGGGAAGGTGCTAGGTCTTGATTCGCTTGACGCTGCTG | 3.42 z-score | – |
